# Measurements as given in PubChem BioAssay (Tox21).
# Unmarked numbers belong to inactive results. Records with an inconclusive call do not appear. Where a call stands in place of a potency, no number is given. Calls of active or inactive are those of the source. Unless noted, calls come from the whole dose curve; as a rule, active = well fitted curve in the direction sought with a large enough effect in the repeat runs; inconclusive = weak or mixed curves; inactive = no such curve, though single readings can be large; an effect the other way counts as inactive or inconclusive.
# Tests used:
# [1] = qHTS assay for small molecule agonists of the p53 signaling pathway (AID 651631; calls by dose curve; note: nearly all actives have a fitted effect of over 15% in size)
# In short: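 Read-out is beta-lactamase FRET fluorescence measured 2 h after substrate addition at room temperature, in HCT-116 cells with a p53 response element-driven reporter exposed to compounds for 16 h at 37 °C.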
# [2] = qHTS assay for small molecules that induce genotoxicity in human embryonic kidney cells expressing luciferase-tagged ATAD5 (AID 651632); note: nearly all actives have a fitted effect of over 15% in size
# In short: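 Genotoxicity read-out via ATAD5-luciferase: HEK293T cells, 16 hr compound incubation at 37C, Amplite detection.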
# [3] = qHTS assay for small molecules that induce genotoxicity in human embryonic kidney cells expressing luciferase-tagged ATAD5 - cell viability (AID 651634; calls by dose curve; note: nearly all actives have a fitted effect of over 25% in size)
# In short: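 Live-cell protease activity (CellTiter-Fluor, fluorescence) indicates viability. HEK293T cells with luciferase-tagged ATAD5; 15.5 hr compound treatment at 37C.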
# [4] = qHTS assay to test for compound auto fluorescence at 590 nm (red) in HepG2 cells (AID 720674)
# In short: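 Seeding: 2,000 HepG2 cells/well, MEM/10% FBS, overnight 37 C. Dosing: compound vs DMSO. Incubation: 1 hr, 37 C, 5% CO2. Read: fluorescence 540 ex/590 em, Rose Bengal sodium as red reference.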
# [5] = qHTS assay to test for compound auto fluorescence at 535 nm (green) in HepG2 cells (AID 720675)
# [6] = qHTS assay to test for compound auto fluorescence at 460 nm (blue) in HEK293 cells (AID 720678)
# In short: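 Cells were seeded and left to adhere for 4-5 hr at 37C. Compounds were then pin-transferred. After an overnight incubation at 37C under 5% CO2, intrinsic fluorescence at 405/460 nm was measured and referenced to triamterene.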
# [7] = qHTS assay to test for compound auto fluorescence at 590 nm (red) in HEK293 cells (AID 720679)
# In short: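 Each well held 2,000 HEK293 cells in medium containing 10% dialyzed FBS. Following 4-5 hr attachment at 37C, 23 nL test compound or DMSO was added; plates sat overnight, and red fluorescence (540/590nm) was recorded.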
# [8] = qHTS assay for small molecule disruptors of the mitochondrial membrane potential - cell viability (AID 720634; calls by dose curve;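 note: human HepG2 liver cancer cells; series mostly up to about 83 µM; nearly all actives have a fitted effect of over 20% in size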)
# In short: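 Human hepatoma HepG2 cells were treated for 1 hr with test chemicals, then given m-MPI dye and CellTiter-Glo. Cell viability reflects luminescence proportional to cellular ATP.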
# [9] = qHTS assay for small molecule agonists of the p53 signaling pathway - cell viability (AID 651633; calls by dose curve;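 note: p53RE-bla HCT reporter cells with a stable beta-lactamase p53 reporter; series mostly up to about 83 µM; nearly all actives have a fitted effect of over 30% in size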)
# In short: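 p53RE-bla cells were treated with compound for 16 hours at 37 C. Cytotoxicity was then measured as CellTiter-Glo luminescence after 30 min at room temperature.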
# [10] = qHTS assay for small molecule disruptors of the mitochondrial membrane potential (AID 720635); note: potency is the fitted concentration of half-maximal effect
# In short: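 HepG2 cells exposed to compound 1 hr at 37C, then Mito-MPS dye 30 min. Ratio read of aggregate (540/590 nm) versus monomer (490/535 nm) fluorescence.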
Structure (SMILES),outcome [1],outcome [2],Potency [3],outcome [4],outcome [5],outcome [6],outcome [7],outcome [8],outcome [9],"fluorescence, relative to Rose Bengal [4]","fluorescence, % of fluorescein control [5]","fluorescence, % of triamterene [6]","fluorescence, % of fluorescent control [7]",Potency [10]
CCOc1ccc(NC(=O)OC(C)C)cc1OCC,inactive,inactive,inactive,inactive,inactive,inactive,inactive,–,–,–,–,–,–,–
CCCCOC(=O)C(C)OC(=O)CCC (stereo not drawn),inactive,inactive,inactive,inactive,inactive,–,inactive,inactive,–,–,–,–,–,–
NS(=O)(=O)c1cc2c(cc1Cl)NC(C(Cl)Cl)NS2(=O)=O (stereo not drawn),inactive,inactive,inactive,–,–,–,–,–,inactive,0.314% [at 18.6 µM],0.136% [at 18.6 µM],-0.178% [at 18.6 µM],-0.0605% [at 18.6 µM],–
CCCCCCCCCCCCC,inactive,inactive,inactive,inactive,inactive,inactive,inactive,inactive,–,–,–,–,–,inactive
O=C(Oc1ccccc1C(=O)O)c1ccccc1O,inactive,inactive,inactive,inactive,inactive,inactive,inactive,inactive,–,–,–,–,–,inactive
NC(=O)NNC(N)=O,inactive,inactive,inactive,inactive,inactive,inactive,inactive,–,inactive,–,–,–,–,–
Nc1ccc(S(=O)(=O)Nc2ccccn2)cc1,inactive,inactive,inactive,–,–,–,–,inactive,–,0.667% [at 18.6 µM],-0.201% [at 18.6 µM],-0.296% [at 18.6 µM],0.278% [at 18.6 µM],inactive
C=C(C)C(=O)OCCCCCCOC(=O)C(=C)C,inactive,inactive,inactive,inactive,inactive,inactive,inactive,–,–,–,–,–,–,inactive
O=C1c2ccccc2-c2ccccc21,inactive,inactive,inactive,inactive,inactive,inactive,inactive,inactive,–,–,–,–,–,55.9 µM (active)
COCC(=O)Nc1c(I)c(C(=O)NCC(O)CO)c(I)c(C(=O)N(C)CC(O)CO)c1I (stereo not drawn),inactive,inactive,inactive,–,–,–,–,inactive,–,-0.339% [at 18.6 µM],0.0261% [at 18.6 µM],-0.157% [at 18.6 µM],0.231% [at 18.6 µM],–
C=C[C@@H](C)CCC=C(C)C,inactive,inactive,inactive,inactive,inactive,inactive,inactive,inactive,–,–,–,–,–,inactive
OC[C@@H](O)[C@H](O)[C@@H](O)[C@@H](O)CO,inactive,inactive,inactive,inactive,inactive,inactive,inactive,–,inactive,–,–,–,–,–
CC(=O)N(CC(O)CO)c1c(I)c(C(=O)NCC(O)CO)c(I)c(C(=O)NCC(O)CO)c1I (stereo not drawn),inactive,inactive,inactive,inactive,inactive,inactive,inactive,–,inactive,–,–,–,–,–
O=c1[nH]c(=O)c2[nH]c(=O)[nH]c2[nH]1,inactive,inactive,inactive,inactive,inactive,inactive,inactive,inactive,–,–,–,–,–,inactive
BrC/C=C/CBr,inactive,inactive,inactive,–,–,–,–,–,inactive,-0.458% [at 18.6 µM],-0.0535% [at 18.6 µM],0.0974% [at 18.6 µM],0.0091% [at 18.6 µM],–
CCC(=O)OCCC(C)CCC=C(C)C (stereo not drawn),inactive,inactive,inactive,inactive,inactive,inactive,inactive,–,inactive,–,–,–,–,–
C=CC(C)(O)CC/C=C(\C)CC (stereo not drawn),inactive,inactive,inactive,inactive,inactive,inactive,inactive,inactive,–,–,–,–,–,–
O=C(c1ccc2c(c1)C(=O)OC2=O)c1ccc2c(c1)C(=O)OC2=O,inactive,inactive,inactive,inactive,inactive,inactive,inactive,inactive,–,–,–,–,–,inactive
CC1=NN(c2ccc(S(=O)(=O)O)cc2)C(=O)C1N=Nc1ccccc1 (stereo not drawn),inactive,inactive,–,inactive,inactive,inactive,inactive,inactive,inactive,–,–,–,–,–
SCCSCCS,inactive,inactive,inactive,inactive,inactive,inactive,inactive,inactive,–,–,–,–,–,–
COc1cccc2sc(N)nc12,–,inactive,inactive,inactive,inactive,inactive,inactive,inactive,inactive,–,–,–,–,43.5 µM (active)
Cc1ncc([N+](=O)[O-])n1CC(O)CCl (stereo not drawn),–,inactive,inactive,–,–,–,–,inactive,inactive,-0.0192% [at 18.6 µM],-0.155% [at 18.6 µM],-0.195% [at 18.6 µM],-0.364% [at 18.6 µM],–
CC(=O)OCC(=O)[C@@]1(O)[C@H](OC(C)=O)C[C@H]2[C@@H]3CCC4=CC(=O)C=C[C@]4(C)[C@@]3(F)[C@@H](O)C[C@@]21C,–,inactive,inactive,inactive,inactive,inactive,–,inactive,inactive,–,–,–,–,–
O=C1NC2NC(=O)NC2N1 (stereo not drawn),–,inactive,inactive,inactive,inactive,inactive,inactive,inactive,inactive,–,–,–,–,inactive

Structure (SMILES),outcome [1],outcome [2],Potency [3],outcome [4],outcome [5],outcome [6],outcome [7],outcome [8],outcome [9],"fluorescence, relative to Rose Bengal [4]","fluorescence, % of fluorescein control [5]","fluorescence, % of triamterene [6]","fluorescence, % of fluorescent control [7]",Potency [10]
O=C(O)c1ccccc1C(=O)OCc1ccccc1,inactive,–,inactive,inactive,inactive,inactive,inactive,inactive,–,–,–,–,–,–
CC(C)CCC(=O)CCC(C)C,–,inactive,inactive,inactive,inactive,inactive,–,inactive,inactive,–,–,–,–,–
C=CCOC(=O)c1ccc(C(=O)OCC=C)c(C(=O)OCC=C)c1,–,inactive,inactive,inactive,inactive,inactive,–,–,inactive,–,–,–,–,inactive
CC(C)(C)NCCO,–,inactive,inactive,inactive,inactive,inactive,–,inactive,inactive,–,–,–,–,–
C=CCOc1c(Br)cc(C(C)(C)c2cc(Br)c(OCC=C)c(Br)c2)cc1Br,–,inactive,inactive,inactive,inactive,inactive,inactive,inactive,inactive,–,–,–,–,inactive
CC(C)(CO)[C@@H](O)C(=O)NCCCO,–,inactive,inactive,inactive,inactive,inactive,inactive,inactive,inactive,–,–,–,–,inactive
CCCCC[Si](OCC)(OCC)OCC,–,inactive,inactive,inactive,inactive,inactive,inactive,inactive,inactive,–,–,–,–,48.6 µM (active)
CCc1nccnc1C,–,inactive,inactive,inactive,inactive,–,inactive,inactive,inactive,–,–,–,–,–
O=P(O)(O)OCC(O)CO (stereo not drawn),–,inactive,inactive,inactive,inactive,inactive,inactive,inactive,inactive,–,–,–,–,inactive
Cc1oc(=O)oc1CN1CCN(c2cc3c(cc2F)c(=O)c(C(=O)O)c2n3C(C)S2)CC1 (stereo not drawn),–,inactive,inactive,inactive,inactive,–,inactive,inactive,inactive,–,–,–,–,–
CC(C)COC(=O)CCCCC(=O)OCC(C)C,–,inactive,inactive,inactive,inactive,inactive,inactive,inactive,inactive,–,–,–,–,–
Cc1nc([N+](=O)[O-])cn1-c1ccc([N+](=O)[O-])cc1,–,inactive,inactive,inactive,inactive,inactive,–,inactive,inactive,–,–,–,–,inactive
COC(/C=C(\C)CCC=C(C)C)OC,–,inactive,inactive,inactive,inactive,inactive,–,inactive,inactive,–,–,–,–,inactive
COc1ccc(/C=N/NC(=O)c2ccncc2)cc1OC,–,inactive,inactive,inactive,inactive,inactive,inactive,inactive,inactive,–,–,–,–,inactive
CCCOCCOCCOCCO,–,inactive,inactive,inactive,inactive,inactive,–,inactive,inactive,–,–,–,–,–
Cc1ccccc1N1CCN(CCc2nnc3n2CCCC3)CC1,–,inactive,inactive,inactive,inactive,inactive,inactive,inactive,inactive,–,–,–,–,–
Cc1cccc(Nc2ccncc2S(=O)(=O)NC(=O)NC(C)C)c1,–,inactive,inactive,–,–,–,–,inactive,inactive,-0.554% [at 18.6 µM],0.0113% [at 18.6 µM],0.173% [at 18.6 µM],0.875% [at 18.6 µM],inactive
C[C@H](CCC(=O)O)[C@H]1CC[C@H]2[C@@H]3[C@H](O)C[C@@H]4C[C@H](O)CC[C@]4(C)[C@H]3C[C@H](O)[C@]12C,–,inactive,inactive,inactive,inactive,inactive,inactive,–,inactive,–,–,–,–,inactive
C=C(C)C(=O)OC,inactive,–,inactive,inactive,inactive,–,inactive,–,–,–,–,–,–,inactive
C=C(C)[C@@H]1CC[C@@H](C)C[C@@H]1O,inactive,–,inactive,inactive,inactive,inactive,inactive,–,–,–,–,–,–,–
CCC(C)N (stereo not drawn),–,inactive,inactive,inactive,inactive,inactive,inactive,inactive,inactive,–,–,–,–,inactive
O=C(/C=C/c1ccccc1)NCCO,–,inactive,inactive,inactive,inactive,inactive,–,inactive,inactive,–,–,–,–,inactive
CCC(CO)CO,–,inactive,inactive,inactive,inactive,inactive,inactive,inactive,inactive,–,–,–,–,–
